Data from PubChem BioAssay AID1159580 (chemical genetic matrix, 2015).
Among all 5,500 compounds or so, about 2,000 (36%) were called active. Inconclusive results (about 18%) are left out. No stated cut-off is given here; in the data, active means normalized growth mostly below about 0.91 (no sharp cut-off); inconclusive means no clear call, values can overlap the other calls; inactive means mostly above about 0.92. The list shows a part of the results.

Assay: chemical genetic growth profiling, strain panel (AID 1159580);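 further: tested at 20 µM; growth read once vehicle control cultures reached saturation at 30 °C; 1 = growth at the plate median or of vehicle wells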
Conditions: growth OD

Measured: normalized growth

CC(=O)NCc1c(I)c(NC(C)=O)c(I)c(C(=O)O)c1I
inactive: S. cerevisiae deletion strains, locus YJR075W, strain HOC1, stronger effect = lower value 1.01 | S. cerevisiae deletion strains, locus YKL009W, strain mrt4, stronger effect = lower value 1.1 | S. cerevisiae deletion strains, locus YKL068W, stronger effect = lower value 0.977 | S. cerevisiae deletion strains, locus YKL085W, strain MDH1 (second series), stronger effect = lower value 1.01 | S. cerevisiae deletion strains, locus YKL085W, strain MDH1, stronger effect = lower value 1.01 | S. cerevisiae deletion strains, locus YKL160W, strain elf1, stronger effect = lower value 0.981 | S. cerevisiae deletion strains, locus YKL190W, strain CNB1, stronger effect = lower value 0.997 | S. cerevisiae deletion strains, locus YKR001C, strain vps1, stronger effect = lower value 1 | S. cerevisiae deletion strains, locus YKR026C, strain gcn3, stronger effect = lower value 0.994 | S. cerevisiae deletion strains, locus YKR091W, strain srl3, stronger effect = lower value 0.998 | S. cerevisiae deletion strains, locus YLL001W, strain dnm1, stronger effect = lower value 0.999 | S. cerevisiae deletion strains, locus YLL026W, stronger effect = lower value 0.991 | S. cerevisiae deletion strains, locus YLL041C, strain sdh2, stronger effect = lower value 0.995 | S. cerevisiae deletion strains, locus YLR027C, strain aat2, stronger effect = lower value 1 | S. cerevisiae deletion strains, locus YLR039C, strain RIC1, stronger effect = lower value 1 | S. cerevisiae deletion strains, locus YLR058C, strain SHM2, stronger effect = lower value 0.999 | S. cerevisiae deletion strains, locus YLR102C, strain apc9, stronger effect = lower value 0.993 | S. cerevisiae deletion strains, locus YLR113W, strain HOG1, stronger effect = lower value 1.02 | S. cerevisiae deletion strains, locus YLR221C, strain rsa3, stronger effect = lower value 0.992 | S. cerevisiae deletion strains, locus YLR258W, strain gsy2, stronger effect = lower value 1 | S. cerevisiae deletion strains, locus YLR262C, strain YPT6 (second series), stronger effect = lower value 1 | S. cerevisiae deletion strains, locus YLR262C, strain YPT6, stronger effect = lower value 0.991 | S. cerevisiae deletion strains, locus YLR268W, strain sec22, stronger effect = lower value 0.97 | S. cerevisiae deletion strains, locus YLR320W, strain mms22, stronger effect = lower value 0.978 | S. cerevisiae deletion strains, locus YLR330W, strain CHS5, stronger effect = lower value 0.992 | S. cerevisiae deletion strains, locus YLR342W, strain FKS1 (second series), stronger effect = lower value 1.04 | S. cerevisiae deletion strains, locus YLR342W, strain FKS1, stronger effect = lower value 0.999 | S. cerevisiae deletion strains, locus YLR357W, strain rsc2, stronger effect = lower value 1.01 | S. cerevisiae deletion strains, locus YLR370C, strain arc18, stronger effect = lower value 1 | S. cerevisiae deletion strains, locus YLR371W, strain rom2, stronger effect = lower value 0.99 | S. cerevisiae deletion strains, locus YLR384C, strain iki3, stronger effect = lower value 0.987 | S. cerevisiae deletion strains, locus YLR418C, strain cdc73, stronger effect = lower value 1.02 | S. cerevisiae deletion strains, locus YML016C, strain PPZ1, stronger effect = lower value 1 | S. cerevisiae deletion strains, locus YML032C, strain rad52, stronger effect = lower value 0.998 | S. cerevisiae deletion strains, locus YML120C, strain ndi1, stronger effect = lower value 0.994 | S. cerevisiae deletion strains, locus YML124C, strain tub3, stronger effect = lower value 1 | S. cerevisiae deletion strains, locus YMR058W, strain fet3, stronger effect = lower value 0.995 | S. cerevisiae deletion strains, locus YMR078C, strain ctf18, stronger effect = lower value 0.984 | S. cerevisiae deletion strains, locus YMR125W, strain sto1, stronger effect = lower value 1.02 | S. cerevisiae deletion strains, locus YMR129W, stronger effect = lower value 1 | S. cerevisiae deletion strains, locus YMR205C, strain PFK2, stronger effect = lower value 1.01 | S. cerevisiae deletion strains, locus YMR223W, strain ubp8, stronger effect = lower value 1.02 | S. cerevisiae deletion strains, locus YMR231W, strain pep5, stronger effect = lower value 0.991 | S. cerevisiae deletion strains, locus YMR263W, strain SAP30, stronger effect = lower value 0.987 | S. cerevisiae deletion strains, locus YMR307W, strain GAS1, stronger effect = lower value 1.08 | S. cerevisiae deletion strains, locus YNL067W, strain RPL9B, stronger effect = lower value 0.987 | S. cerevisiae deletion strains, locus YNL071W, strain lat1, stronger effect = lower value 1 | S. cerevisiae deletion strains, locus YNL128W, strain TEP1, stronger effect = lower value 0.988 | S. cerevisiae deletion strains, locus YNL153C, strain GIM3, stronger effect = lower value 0.999 | S. cerevisiae deletion strains, locus YNL183C, strain NPR1, stronger effect = lower value 0.963 | S. cerevisiae deletion strains, locus YNL209W, strain ssb2, stronger effect = lower value 1 | S. cerevisiae deletion strains, locus YNL233W, strain BNI4, stronger effect = lower value 1.01 | S. cerevisiae deletion strains, locus YNL248C, strain rpa49, stronger effect = lower value 0.996 | S. cerevisiae deletion strains, locus YNL250W, strain rad50, stronger effect = lower value 0.99 | S. cerevisiae deletion strains, locus YNL271C, strain bni1, stronger effect = lower value 0.989 | S. cerevisiae deletion strains, locus YNL298W, strain CLA4, stronger effect = lower value 0.995 | S. cerevisiae deletion strains, locus YNL307C, strain MCK1, stronger effect = lower value 0.997 | S. cerevisiae deletion strains, locus YNL322C, strain KRE1 (second series), stronger effect = lower value 0.989 | S. cerevisiae deletion strains, locus YNL322C, strain KRE1, stronger effect = lower value 0.994 | S. cerevisiae deletion strains, locus YNR049C, strain mso1, stronger effect = lower value 0.996 | S. cerevisiae deletion strains, locus YNR052C, strain pop2, stronger effect = lower value 0.978 | S. cerevisiae deletion strains, locus YOL006C, strain TOP1, stronger effect = lower value 0.981 | S. cerevisiae deletion strains, locus YOL012C, strain htz1 0.964 | S. cerevisiae deletion strains, locus YOL147C, strain pex11, stronger effect = lower value 0.995 | S. cerevisiae deletion strains, locus YOR001W, strain rrp6, stronger effect = lower value 1.01 | S. cerevisiae deletion strains, locus YOR061W, strain CKA2, stronger effect = lower value 1 | S. cerevisiae deletion strains, locus YOR069W, strain VPS5, stronger effect = lower value 0.998 | S. cerevisiae deletion strains, locus YOR070C, strain gyp1, stronger effect = lower value 0.998 | S. cerevisiae deletion strains, locus YOR080W, strain dia2, stronger effect = lower value 0.995 | S. cerevisiae deletion strains, locus YOR083W, strain WHI5, stronger effect = lower value 0.983 | S. cerevisiae deletion strains, locus YOR106W, strain vam3, stronger effect = lower value 0.979 | S. cerevisiae deletion strains, locus YOR136W, strain idh2, stronger effect = lower value 0.999 | S. cerevisiae deletion strains, locus YOR144C, strain elg1, stronger effect = lower value 0.984 | S. cerevisiae deletion strains, locus YOR184W, strain ser1, stronger effect = lower value 0.995 | S. cerevisiae deletion strains, locus YOR231W, strain MKK1, stronger effect = lower value 1.03 | S. cerevisiae deletion strains, locus YOR265W, strain rbl2, stronger effect = lower value 0.994 | S. cerevisiae deletion strains, locus YOR270C, strain vph1, stronger effect = lower value 1.02 | S. cerevisiae deletion strains, locus YOR290C, strain snf2, stronger effect = lower value 1.01 | S. cerevisiae deletion strains, locus YOR316C, strain cot1, stronger effect = lower value 0.986 | S. cerevisiae deletion strains, locus YPL051W, strain arl3, stronger effect = lower value 0.997 | S. cerevisiae deletion strains, locus YPL055C, strain LGE1, stronger effect = lower value 0.984 | S. cerevisiae deletion strains, locus YPL078C, strain atp4, stronger effect = lower value 1 | S. cerevisiae deletion strains, locus YPL106C, strain sse1, stronger effect = lower value 0.993 | S. cerevisiae deletion strains, locus YPL240C, strain hsp82, stronger effect = lower value 0.98 | S. cerevisiae deletion strains, locus YPL241C, strain CIN2, stronger effect = lower value 1 | S. cerevisiae deletion strains, locus YPL256C, strain CLN2, stronger effect = lower value 1.01 | S. cerevisiae deletion strains, locus YPR119W, strain clb2, stronger effect = lower value 0.999 | S. cerevisiae deletion strains, locus YPR141C, strain kar3, stronger effect = lower value 0.986 | S. cerevisiae deletion strains, locus YPR163C, strain tif3, stronger effect = lower value 1 | S. cerevisiae deletion strains, locus YPR167C, strain met16, stronger effect = lower value 0.985 | S. cerevisiae deletion strains, strain wtn01, stronger effect = lower value 0.989 | S. cerevisiae strains, strain wild type, stronger effect = lower value 1
